ChEMBL document CHEMBL3988442, “University of Dundee, Small-Polar-MMV Screening Library” (2021)
About 13,000 (27%) of roughly 48,000 compounds showed an effect of 50% or more. The list shows a part of the results.

System: Wolbachia pipientis
Test: Anti-Wolbachia Cell-Based Screen
Type: functional
Design: scale not given: in the data most compounds retested in dose-response had high values
Details: 5 µM

SMILES | Percent Effect
Cn1ncc2ccc(C3CCCN(C(=O)Cc4cccs4)C3)nc21 (centres undefined) | 73.59%
Cn1ccc(CN2CCC(CCc3ccc(O)cc3)CC2)cc1=O | 11.88%
CC(NC(N)=O)C(=O)N(C)Cc1cccc(C(F)(F)F)c1 (centres undefined) | -8.418%
CN(C)c1ncc(I)c(C2CCCCN2S(C)(=O)=O)n1 (centres undefined) | 26.22%
CC(c1cccc(-c2ncccc2F)c1)N(C)C (centres undefined) | 118.4%
Cc1noc(CNc2ccccc2N2CCCCC2)n1 | 5.096%
Cc1nc(C2CCCN(C(=O)c3csc(C)n3)C2)no1 (centres undefined) | -14.77%
CC(C)Nc1ncnc2c1CCN(Cc1nccn1C)CC2.O=C(O)C(F)(F)F.O=C(O)C(F)(F)F | -25.56%
CN(C)S(=O)(=O)N1CCC2(CCCN(Cc3ccc(F)cc3)C2=O)C1 (centres undefined) | -3.561%
CC(=O)N1CCN(c2ccccc2CNc2cc(F)cc(F)c2)CC1 | 2.493%
N#Cc1ncn(CCC(=O)Nc2c(Cl)cccc2Cl)n1 | -3.932%
CCc1nnc2n1CCN(Cc1csc(-c3ccsc3)n1)C2 | -5.09%
O=C(NC[C@H]1OC[C@@H]2CCN(Cc3ccco3)C[C@@H]21)c1ccsc1.O=C(O)C(F)(F)F | 14.6%
CC(C)Nc1ncccc1C(=O)NCc1cnc(N(C)C)n1C | 23.22%
O=C(CCn1cncn1)NCC1CCOC1 (centres undefined) | 0.0368%
Cc1ccc(CC(=O)NCCCNS(C)(=O)=O)cc1 | 4.317%
Cc1cnc(C(C)(C)NC(=O)NCc2cccnc2OC(C)C)s1 | -10.8%
Cc1ncc(CNC(=O)Cc2ccsc2)c(C2CCCN2C)n1 (centres undefined) | 124.7%
Cn1ncc(NC(=O)Cn2ccc(-c3cccc(F)c3)n2)n1 | -3.857%
CS(=O)(=O)N1CCC(C(=O)N2CCC(Cn3cccn3)CC2)CC1 | -10.97%
CC(=O)N1CCN(CCNS(=O)(=O)c2cc(F)cc(F)c2)CC1 | 102.1%
N#Cc1ccc(SCCC(=O)N(Cc2cccnc2)C2CC2)cc1 | -7.889%
COc1cc(F)c(S(=O)(=O)N2c3ncccc3NC(=O)C2C)cc1OC (centres undefined) | -16.51%
Cc1ncc(CN(Cc2ccccn2)Cc2ccccc2Cl)n1C.O=C(O)CC(O)(CC(=O)O)C(=O)O | 124.9%
CN(Cc1cscn1)C1CCCN(Cc2noc(C3CC3)n2)C1 (centres undefined) | 3.354%

SMILES | Percent Effect
N#Cc1cccc(N2CCOCC3(CCCN(C(=O)NC4CC4)C3)C2)c1 (centres undefined) | 10.86%
Cc1cccc2c1nc1n2[C@@H](CNC(=O)C2CCOCC2)COC1 | -17.69%
Cc1nn(CCO)c(C)c1CNC1CCc2c(Cl)cccc21 (centres undefined) | 9.566%
CCCN1CCCC2(CCN(S(=O)(=O)c3cc(C)nn3CC)C2)C1=O (centres undefined) | -15.13%
NC(=O)N1C[C@H](NC(=O)c2cscn2)[C@@H]2OCCC[C@@H]21 | 101.9%
CC(C)N(CCNC(=O)c1n[nH]c2ccccc12)C(C)C | 25.98%
CSC1=Nc2c(cnn2-c2cccc(Cl)c2)C2=NCCCN12 | 101.8%
O=S1(=O)CCC(n2nc(Cc3cccs3)nc2-c2cnccn2)C1 (centres undefined) | -137.3%
CSCC(=O)NC(Cc1ccc(C)cc1)c1ccccn1 (centres undefined) | -0.4247%
CCOC(=O)NC(CNC(=O)CCc1ccccn1)CC(C)C (centres undefined) | -10.22%
Cc1ccccc1CSc1nc(N)cc(N2CCCC(C(N)=O)C2)n1 (centres undefined) | -15%
Cc1c(C(=O)N2CCCN(S(C)(=O)=O)CC2)cnn1C | 116.6%
Cc1ccc(CNC(=O)c2c[nH]nc2NC(=O)COCC2CC2)cc1 | -19.21%
O=C(O)C(F)(F)F.O=S(=O)(C1CC1)N1CCc2onc(COc3ccccn3)c2C1 | -9.105%
CN(C)c1cccc(C2CCCN2CCCN2CCOC2=O)c1 (centres undefined) | -17.44%
Cc1csc(CNC(=O)NCC(O)c2ccc(F)c(F)c2)n1 (centres undefined) | -9.167%
Fc1ccccc1CN(CCCn1ccnc1)CC1CCOC1.O=C(O)CC(O)(CC(=O)O)C(=O)O (centres undefined) | 96.39%
CN1CCOC(CNCc2coc(-c3cccc(Cl)c3)n2)C1 (centres undefined) | 93.12%
COCCOCC(=O)NC(C#N)c1c(F)cccc1Cl (centres undefined) | -1.788%
COc1cc2ncn(CC(=O)NCCCN(C)C)c(=O)c2cc1OC | 7.86%
CCN(CC1CCOCC1)C(=O)Cn1cccc(C(F)(F)F)c1=O | -10.75%
O=C(NC1CCN(c2snc3ccccc23)CC1)C1CCC1 | 9.197%
CCn1cc(NC(=O)C2CCN(CCOC(C)C)CC2)cn1 | -5.388%
Cc1cnn(C2CCCN(C(=O)c3sccc3-n3cnnn3)C2)c1 (centres undefined) | -13.25%
OC(CNCCn1cccn1)c1ccc(F)c(F)c1 (centres undefined) | -2.779%

SMILES | Percent Effect
Cc1nc(CCNC(=O)C2CCN(C(C)C)CC2)sc1Cl | 3.943%
COCCOC1CCN(C(C(=O)O)c2ccc3c(c2)OCO3)CC1 (centres undefined) | 111.3%
CC(C)(C)NC(=O)CN1CCCN(c2ccc(C#N)cn2)CC1 | 24.81%
Cc1cccc(CNCC2COC3(CCCCC3)O2)c1C (centres undefined) | 5.002%
O=C(Nc1nccs1)N(CCO)Cc1ccsc1 | -2.808%
O=C(O)C(F)(F)F.O=C(O)C(F)(F)F.O=C(O)C(F)(F)F.O=C(O)C(F)(F)F.c1ccc(CN2CCc3c(COCc4ccncc4)cncc3C2)nc1 | 100.9%
O=C(NCCNS(=O)(=O)c1cc(F)cc(F)c1)c1ccoc1 | 3.11%
Cc1noc(C)c1CNC(=O)N1CCN(Cc2cscn2)CC1 | -4.059%
O=C(O)C(F)(F)F.O=C(O)C(F)(F)F.c1cncc(-c2ccc3c(c2)CCC32CCN(Cc3nccs3)CC2)c1 | 11.05%
CN1CCc2c1nc1c(c2N)CCC1 | 94.13%
C[C@@H]1CN(CCOCc2ccccc2)CC[C@@]1(O)C1CCC1 | -4.959%
O=C(O)Cn1nc(-c2ccccc2F)ccc1=O | 139.2%
Cc1ccccc1-c1cc(CC2(C(=O)O)CCOCC2)on1 | 97.16%
C[C@H]1C(=O)NC[C@H]2CN(CCc3ccccc3)C[C@H]21.O=C(O)C(F)(F)F | 113.2%
Cc1ncc(S(C)(=O)=O)c(N(C)CCCc2cnn(C)c2)n1 | 106.8%
O=C1CCN(C(=O)C2(c3ccc(F)cc3)CCOCC2)CCN1 | 5.245%
O=C(O)C(F)(F)F.c1csc(CN2CCc3ncnc(C4CCOC4)c3CC2)c1 (centres undefined) | -9.496%
COc1c(C2CCCN2C(=O)c2cnccn2)c(C)nn1C (centres undefined) | 114.6%
COc1ccnc(N2CCN(C(C)c3nc(C)no3)CC2)n1 (centres undefined) | -3.819%
CCOCC1CN(S(C)(=O)=O)Cc2cnn(C)c21 (centres undefined) | -13.89%
Cc1cnc(C(=O)N2CC[C@H]3[C@@H]2CCC(=O)N3c2cccnc2)cn1.O=C(O)C(F)(F)F | 0.08604%
Cc1c(CNCC(C)Oc2cccnc2)c2ccccc2n1CC(N)=O (centres undefined) | 60.46%
Cc1cc(C)nc(Nc2cc(C3CCCN(C)C3)nc(C)n2)n1.O=CO (centres undefined) | -14.01%
CC(=O)N1[C@H](Cn2cncn2)C[C@@H]2CN(Cc3ccccn3)CC[C@@H]21.O=C(O)C(F)(F)F.O=C(O)C(F)(F)F | 10.04%
CS(=O)(=O)CCC(=O)Nc1cc(Cl)c(Cl)cn1 | -8.334%

SMILES | Percent Effect
CS(=O)(=O)NCCC(=O)N1CCC(Cc2ccc(CO)cc2)C1 (centres undefined) | 5.18%
Cc1ccnn1CCC(=O)N1CCN(C2CCc3ccccc3C2)CC1 (centres undefined) | -3.022%
CCSCCC(C)N(C)C(=O)c1ccc(C)o1 (centres undefined) | 3.019%
Cc1ccnn1CC(=O)Nc1cc(-c2ccncc2)[nH]n1 | -6.833%
O=C(CN1CCCS1(=O)=O)NCCOc1ccc2c(c1)CCC2 | -4.434%
CCCc1cc(N2CCC(N[C@H]3CC[C@H](O)CC3)CC2)nc(C)n1 | -4.932%
O=C(CSc1nccc(-c2ccc3c(c2)OCO3)n1)N1CCOCC1 | 110.7%
COCC(=O)N1CCCC1c1cccc(Cc2ccccc2F)n1 (centres undefined) | 111%
Cc1ccc(F)cc1NC(=O)CCn1cncn1 | -7.237%
O=S(=O)(c1cccnc1)N1C[C@@H]2CC[C@H](C1)N(Cc1ccccc1)C2 | -31.29%
CCNC(=O)Cc1ccc(NC(=O)NC(CC)CC)cc1 | 3.76%
COC(=O)C(C)CN(C)S(=O)(=O)c1c(Br)cc2[nH]c(=O)oc2c1Cl (centres undefined) | 24.19%
Cc1nn(C)c(N(C)C)c1CNC1CCc2cc(F)ccc21.Cl (centres undefined) | 58.09%
Fc1ccc(OCc2nnc([C@H]3CCN(Cc4ccccn4)C3)o2)cc1 | 11.6%
N#Cc1ccnc(N2CCC(NCCN3CCCC3)CC2)c1 | 4.204%
CCc1nccn1C1CCCN(C(=O)CCCNc2ncccn2)C1 (centres undefined) | 1.367%
COCc1csc(NC(=O)NCc2ccsc2)n1 | -7.736%
O=C(O)C(F)(F)F.O=C(O)C(F)(F)F.c1ccc(CN2CCOCC3(CCN(C4CCOCC4)C3)C2)cc1 (centres undefined) | -14.02%
O=C(NCC(F)(F)F)C(c1cccnc1)N1CCOCC1 (centres undefined) | -10.65%
Cc1ccc(NC2CCN(C(=O)c3cnn(C(C)(C)C)c3)CC2)nn1 | 89.59%
O=c1c(-c2ccnc(NC3CCOCC3)n2)cnc2sc(Cl)cn12 | -8.128%
CSCCCN1CCCC(Cn2ccnc2)C1 (centres undefined) | 13.29%
O=C(O)c1ccc(F)c(S(=O)(=O)Nc2ccc(-n3cccn3)c(Cl)c2)c1 | -11.53%
Clc1ccc(CN2CCCC(Cn3cncn3)C2)c2ncccc12 (centres undefined) | -4.031%
